The results in this text go back to PubChem BioAssay (NCATS).

Experiment [1] deals with N-terminal Xaa-Pro-Lys N-methyltransferase 1 (Homo sapiens) (UniProt Q9BV86). Nature of the experiment: qHTS Assay for Inhibitors of N-terminal methyltransferase 1 (NTMT1): LOPAC validation of the NTMT1 SAHH-coupled ThioGlo3 Assay (AID 1347143).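 Also: SAH from peptide methylation measured as thiol fluorescence via SAHH coupling and ThioGlo3; potency is read from the fitted curve at half-maximal effect; nearly all actives have a fitted effect of over 70% in size.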 In a few lines: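 In this qHTS pilot against the LOPAC set, 125nM NTMT1 met compounds tested at multiple concentrations, and fluorescence was normalized to background.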
Chain of N-terminal Xaa-Pro-Lys N-methyltransferase 1 (Homo sapiens) (Q9BV86 whole entry, looked up): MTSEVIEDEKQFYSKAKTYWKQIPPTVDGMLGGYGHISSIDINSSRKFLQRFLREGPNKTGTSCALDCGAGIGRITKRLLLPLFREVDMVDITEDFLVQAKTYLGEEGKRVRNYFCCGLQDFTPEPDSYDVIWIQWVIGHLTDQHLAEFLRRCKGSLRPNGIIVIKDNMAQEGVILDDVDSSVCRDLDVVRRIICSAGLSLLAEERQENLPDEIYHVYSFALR

Experiment [2] concerns Zika virus NS2B-NS3 protease (unlinked). In words: Optimization of GU AMC qHTS for Zika virus inhibitors: Unlinked NS2B-NS3 protease assay (AID 1347151). Also: potency is read from the fitted curve at half-maximal effect; nearly all actives have a fitted effect of over 80% in size. In a few lines: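 Fluorescence gain (340/450 nm) over 15 min at room temperature, ~20% conversion, gave percent inhibition fitted to a 4-parameter Hill equation; enzyme was unlinked NS2B-NS3 (25 nM final), pH 8.0 Tris buffer.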
In general terms: Quantitative high-throughput screening tests each substance at several concentrations.

A short description of experiment [3]: Confirmatory screen GU Rhodamine qHTS for Zika virus inhibitors qHTS (AID 1347157). Also: potency is read from the fitted curve at half-maximal effect; nearly all actives have a fitted effect of over 70% in size. In a few lines: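 Percent inhibition derives from the 15-min fluorescence change (ex 480, em 540 nm), normalized to no-enzyme and no-inhibitor wells. Reactions contained 25 nM NS2B-NS3 complex and 1.5 microM substrate in 10 mM Tris-HCl pH 8.0.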
The nature of experiment [4]: ZIKV-mCherry secondary qHTS for Zika virus inhibitors (AID 1347158). Also: potency is read from the fitted curve at half-maximal effect. In a few lines: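 Read-out is percent infection: mCherry-positive Vero cells (nuclear-proximal intensity >450 RFU, 3 SD above negative controls) counted by high-content imaging of Hoechst-stained, PFA-fixed wells after 48-72 h with ZIKV-mCherry at MOI 1 and compound.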
A short description of experiment [5]: Confirmatory screen NINDS Rhodamine qHTS for Zika virus inhibitors (AID 1347161). Also: potency is read from the fitted curve at half-maximal effect; nearly all actives have a fitted effect of over 60% in size. In a few lines: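 Purified linked NS2B-NS3 protease (NS2B hydrophilic domain joined to NS3 protease by flexible linker), 25 nM in 10 mM Tris-HCl pH 8.0, 0.01% Tween 20. Compounds titrated, 15 min preincubation at room temperature; 1.5 microM Rhodamine110 substrate, FITC fluorescence change over 15 min.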

Experiment [6] deals with Zika virus NS2B-NS3 protease (linked). In words: 384 well plate NINDS AMC confirmatory qHTS for Zika virus inhibitors (AID 1347163). Also: potency is read from the fitted curve at half-maximal effect; nearly all actives have a fitted effect of over 50% in size. In a few lines: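 Enzyme (5, 30 or 60 nM final) first met test compounds for ~15 min. The AMC-tagged peptide Ac-VKTGKR-AMC followed at 30 microM. Fluorescence was then recorded at 25 min and scaled against no-enzyme and no-inhibitor wells.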

Experiment [7] concerns Zika virus NS2B-NS3 protease (linked construct). Nature of the experiment: 384 well plate NINDS Rhodamine confirmatory qHTS for Zika virus inhibitors (AID 1347164).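 Also: fluorescence from protease cleavage of Ac-LKRR-rhodamine 110 substrate; top concentration of the series differs between compounds; nearly all actives have a fitted effect of over 65% in size.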 In a few lines: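 Fluorescence at 485/538 nm was measured 25 minutes after adding 10 microM Ac-LKRR-Rd substrate, in the dark at room temperature. The protease (5, 30 or 60 nM final) had been preincubated ~15 minutes with compound; aprotinin as control.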

The target of experiment [8] is Lysine-specific demethylase 5B (Homo sapiens) (UniProt Q9UGL1). Nature of the experiment: Optimization screen for KDM5B Histone Demethylases FDH coupled qHTS against the LOPAC library (AID 1347166). In a few lines:
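KDM5BDeltaAP (200nM final) in 50mM HEPES pH 7.5, 0.01% Tween-20 was preincubated with compound for 10 min at room temperature. A substrate mix of 12.5uM H3K4Me3, 25uM a-ketoglutarate, ascorbate, Fe2+, NAD+ and formaldehyde dehydrogenase was then added. NADH fluorescence (340/450 nm) was read initially and after 30 min.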

The nature of experiment [9]: Tertiary RLuc qRT-PCR qHTS assay for Zika virus inhibitors (AID 1347169). Also: top concentration of the series differs between compounds; nearly all actives have a fitted effect of over 55% in size. In a few lines: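 Orthogonal cell-based readout: luminescence measured 1-1.5 hrs after adding live-cell Renilla substrate to Vero cells that had been infected with ZIKV-RLuc (MOI 1-2) post-compound, incubated 48-72 hrs at 37 degrees C.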
Experiment [10] is described as follows: qHTS to identify inhibitors of the type 1 interferon - major histocompatibility complex class I in skeletal muscle: primary screen against the NCATS LOPAC collection (AID 1347405).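 Also: human myoblasts with HiBiT tag on endogenous HLA-B stimulated by IFN-beta; lytic HiBiT luminescence reporting HLA-B protein level.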 In a few lines:
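HLA-B HiBiT myoblasts, IFN-b 4 ng/ml, dexamethasone-free medium; compounds 7-pt 1:4.3 titration, top 46 uM final; 24 h at 37 C; Nano-Glo HiBiT lytic reagent, 10 min RT, luminescence.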

Experiment [11] in a line: Validation qHTS assay for inhibitors of Activation Induced Cytidine Deaminase (AID): UDG Counterscreen signal (AID 1347427). In a few lines: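 Fluorescence at 560 nm excitation, 665 nm emission reports UDG signal after 250 mM NaOH (2x) addition and 30 min. Enzymes (AID 1 uM, UDG 2 U/mL, at 4/3x) preincubated 10 min with compound, then 4 h with 4x 250 nM DJC20/DJC23 substrate at room temperature.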

Experiment [12] addresses Single-stranded DNA cytosine deaminase (Homo sapiens) (UniProt Q9GZX7). In words: Validation qHTS assay for inhibitors of Activation Induced Cytidine Deaminase (AID): AID signal (AID 1347429). Also: potency is read from the fitted curve at half-maximal effect. In a few lines: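 AID+UDG coupled FRET deamination; cpds up to 114 uM final; DJC20/DJC23 substrate, 4 hr RT; NaOH stop, 30 min RT; read Ex 540/Em 590.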
A short description of experiment [13]: Primary qHTS for inhibitors of La Crosse Virus (LACV) - induced cell death in SH-SY5Y cells (AID 1508616).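 Also: top concentration of the series differs between compounds; higher means more rescue of cells from virus-induced death.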 In a few lines:
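Cytopathicity rescue screen: compounds pinned onto SH-SY5Y cells, which are then infected with LACV (MOI 0.01) and held 6 days at 37C. Percent activity is scaled between infected DMSO control and uninfected DMSO control.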

The nature of experiment [14]: Primary qHTS for small molecule stabilizers of the endoplasmic reticulum resident proteome: Secreted ER Calcium Modulated Protein (SERCaMP) assay (AID 1508630). In a few lines: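 The SH-SY5Y reporter protocol was run at 3 concentrations up to 38.3 uM (primary) or 11 concentrations (follow-up): 16 h compound, 100 nM thapsigargin for 4 h, then extracellular luciferase luminescence.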

Experiment [15] deals with Papain (Carica papaya) (UniProt P00784). Nature of the experiment: Primary qHTS assay for inhibitors of the protease papain (AID 1645873).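 Also: papain turnover of Z-FR-AMC read as the AMC fluorescence gain over 10 min; potency is read from the fitted curve at half-maximal effect.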
Chain of Papain (Carica papaya) (P00784 whole entry, looked up): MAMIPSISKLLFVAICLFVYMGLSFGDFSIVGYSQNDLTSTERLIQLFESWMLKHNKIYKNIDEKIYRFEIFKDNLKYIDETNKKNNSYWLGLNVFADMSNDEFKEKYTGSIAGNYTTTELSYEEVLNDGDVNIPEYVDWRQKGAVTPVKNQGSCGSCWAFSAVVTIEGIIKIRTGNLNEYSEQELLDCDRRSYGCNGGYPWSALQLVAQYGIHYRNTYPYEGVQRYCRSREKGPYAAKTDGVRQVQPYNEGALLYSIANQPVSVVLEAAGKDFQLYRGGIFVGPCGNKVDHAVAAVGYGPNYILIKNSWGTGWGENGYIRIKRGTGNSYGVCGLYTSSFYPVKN
The target in experiment [16] is Rap guanine nucleotide exchange factor 3 (Homo sapiens) (UniProt O95398). In words: Confirmatory qHTS for antagonist of cAMP-regulated guanine nucleotide exchange factor 3 (EPAC1) (AID 1645880). Also: potency is read from the fitted curve at half-maximal effect; nearly all actives have a fitted effect of over 55% in size. In a few lines:
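Released BODIPY-GDP fluoresces less than Rap1-bound BODIPY-GDP; the signal is followed at 480/540 nm at 5-min intervals over 30 min, after 5 min at room temperature. Reactions contain 100 nM EPAC1, 250 nM RAP1B-BODIPY-GDP and 50 uM GDP; results are normalized to ATA and DMSO.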

The target is the same in experiment [17]. Nature of the experiment: Confirmatory qHTS for agonist of cAMP-regulated guanine nucleotide exchange factor 3 (EPAC1) (AID 1645881).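 Also: EPAC1 catalysed release of BODIPY-GDP from Rap1B seen as fluorescence loss; nearly all actives have a fitted effect of over 75% in size.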
Experiment [18] addresses Rap guanine nucleotide exchange factor 4 (Homo sapiens) (UniProt Q8WZA2). Nature of the experiment: Confirmatory qHTS for agonist of cAMP-regulated guanine nucleotide exchange factor 4 (EPAC2) (AID 1645884).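 Also: nucleotide exchange releases bodipy-GDP from Rap1 and this lowers its fluorescence; nearly all actives have a fitted effect of over 65% in size.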
Experiment [19] shares this target. Nature of the experiment: Confirmatory qHTS for antagonist of cAMP-regulated guanine nucleotide exchange factor 4 (EPAC2) (AID 1645885). Also: potency is read from the fitted curve at half-maximal effect; nearly all actives have a fitted effect of over 25% in size.
The target in experiment [20] is Metallo-beta-lactamase type 2 (Klebsiella pneumoniae) (UniProt C7C422). In words: qHTS to identify inhibitors of the New Delhi Metallo-beta-lactamase (NDM): assay validation screen against the NCATS LOPAC Collection (AID 1794843). Also: potency is read from the fitted curve at half-maximal effect. In a few lines: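 Nitrocefin hydrolysis (50 uM substrate stock) by NDM-1, 2 nM final, was followed by 485 nm absorbance after compound preincubation; buffer was 50 mM HEPES pH 7.0, 1 uM ZnSO4, 0.01% Tween20.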
Chain of Metallo-beta-lactamase type 2 (Klebsiella pneumoniae) (C7C422 whole entry, looked up): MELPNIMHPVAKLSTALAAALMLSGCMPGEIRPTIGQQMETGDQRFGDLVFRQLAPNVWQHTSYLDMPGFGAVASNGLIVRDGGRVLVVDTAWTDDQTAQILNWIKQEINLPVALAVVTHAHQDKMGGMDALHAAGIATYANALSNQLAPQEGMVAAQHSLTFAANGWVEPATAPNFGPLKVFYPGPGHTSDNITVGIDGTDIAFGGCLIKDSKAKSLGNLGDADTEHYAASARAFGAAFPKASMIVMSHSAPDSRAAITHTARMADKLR

For experiment [21], the target named is Glutathione peroxidase 1 (Homo sapiens) (UniProt P07203). In words: Primary qHTS Assay for Inhibitors of Recombinant Selenoprotein Glutathione Peroxidase 1 (GPX1) (AID 1845191). Also: nearly all actives have a fitted effect of over 65% in size. In a few lines:
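GPX1 10 nM, GR 100 nM, GSH 1 mM, NADPH 0.5 mM, CHP 0.5 mM (final). 30-min cpd preincubation, RT. Ex340/Em450 read t=0, t=15 min.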

Unmarked numbers belong to inactive results. Records with an inconclusive call do not appear. Active and inactive are the calls of the source. Calls follow the shape of the dose curve; as a rule, active = well fitted curve in the direction sought with a large enough effect; inconclusive = small, poorly fitted or top-dose-only effect, or another doubt; inactive = no such curve, though single readings can be large; an effect the other way counts as inactive or inconclusive.

Chain of Rap guanine nucleotide exchange factor 4 (Homo sapiens) (Q8WZA2 whole entry, looked up): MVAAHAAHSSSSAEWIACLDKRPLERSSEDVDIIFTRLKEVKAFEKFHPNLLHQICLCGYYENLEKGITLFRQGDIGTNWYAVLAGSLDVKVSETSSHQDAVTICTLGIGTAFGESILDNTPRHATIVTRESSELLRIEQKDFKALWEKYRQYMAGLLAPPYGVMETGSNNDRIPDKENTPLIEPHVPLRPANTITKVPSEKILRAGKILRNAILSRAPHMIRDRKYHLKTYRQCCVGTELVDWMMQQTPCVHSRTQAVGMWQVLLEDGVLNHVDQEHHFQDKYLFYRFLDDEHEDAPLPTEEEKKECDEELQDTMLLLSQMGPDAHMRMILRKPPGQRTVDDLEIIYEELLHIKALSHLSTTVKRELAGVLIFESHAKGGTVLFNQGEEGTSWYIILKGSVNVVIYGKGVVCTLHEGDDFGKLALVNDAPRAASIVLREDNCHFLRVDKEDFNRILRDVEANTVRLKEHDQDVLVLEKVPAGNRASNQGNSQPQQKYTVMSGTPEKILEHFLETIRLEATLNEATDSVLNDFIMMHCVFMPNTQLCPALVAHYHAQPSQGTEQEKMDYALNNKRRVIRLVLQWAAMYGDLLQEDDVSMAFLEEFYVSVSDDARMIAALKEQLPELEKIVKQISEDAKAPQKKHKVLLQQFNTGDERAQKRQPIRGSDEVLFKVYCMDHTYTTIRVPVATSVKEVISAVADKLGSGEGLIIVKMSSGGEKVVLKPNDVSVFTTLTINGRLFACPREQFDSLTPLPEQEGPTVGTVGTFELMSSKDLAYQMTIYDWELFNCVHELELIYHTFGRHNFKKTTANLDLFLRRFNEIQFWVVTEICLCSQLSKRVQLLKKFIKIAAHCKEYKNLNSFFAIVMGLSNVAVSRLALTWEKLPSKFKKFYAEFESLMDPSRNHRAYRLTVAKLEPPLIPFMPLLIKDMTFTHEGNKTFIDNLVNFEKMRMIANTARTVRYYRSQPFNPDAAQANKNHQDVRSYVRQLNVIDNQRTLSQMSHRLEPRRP
Chain of Rap guanine nucleotide exchange factor 3 (Homo sapiens) (O95398 whole entry, looked up): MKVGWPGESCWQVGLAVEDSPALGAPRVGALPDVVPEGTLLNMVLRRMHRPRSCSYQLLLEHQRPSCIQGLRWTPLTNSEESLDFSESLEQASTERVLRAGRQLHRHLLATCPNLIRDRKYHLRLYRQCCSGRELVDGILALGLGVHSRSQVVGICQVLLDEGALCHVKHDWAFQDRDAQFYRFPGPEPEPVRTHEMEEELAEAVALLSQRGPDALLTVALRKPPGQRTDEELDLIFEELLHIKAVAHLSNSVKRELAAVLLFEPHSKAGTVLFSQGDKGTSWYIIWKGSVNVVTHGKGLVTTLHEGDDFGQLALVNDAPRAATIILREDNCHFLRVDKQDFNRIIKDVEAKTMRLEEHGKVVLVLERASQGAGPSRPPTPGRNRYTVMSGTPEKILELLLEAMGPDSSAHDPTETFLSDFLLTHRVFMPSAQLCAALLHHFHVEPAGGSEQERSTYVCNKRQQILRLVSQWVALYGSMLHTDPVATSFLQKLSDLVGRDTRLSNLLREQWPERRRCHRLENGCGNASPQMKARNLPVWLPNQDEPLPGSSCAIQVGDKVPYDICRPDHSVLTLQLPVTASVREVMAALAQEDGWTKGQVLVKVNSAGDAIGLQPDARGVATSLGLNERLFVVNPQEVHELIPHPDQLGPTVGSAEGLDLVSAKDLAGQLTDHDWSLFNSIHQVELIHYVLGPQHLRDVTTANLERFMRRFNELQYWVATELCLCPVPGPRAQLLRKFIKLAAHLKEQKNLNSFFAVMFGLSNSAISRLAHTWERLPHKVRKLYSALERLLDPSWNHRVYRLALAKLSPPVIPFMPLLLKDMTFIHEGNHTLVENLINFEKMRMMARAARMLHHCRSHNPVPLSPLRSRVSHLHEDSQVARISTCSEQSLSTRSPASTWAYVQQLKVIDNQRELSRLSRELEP
Chain of Glutathione peroxidase 1 (Homo sapiens) (P07203 whole entry, looked up): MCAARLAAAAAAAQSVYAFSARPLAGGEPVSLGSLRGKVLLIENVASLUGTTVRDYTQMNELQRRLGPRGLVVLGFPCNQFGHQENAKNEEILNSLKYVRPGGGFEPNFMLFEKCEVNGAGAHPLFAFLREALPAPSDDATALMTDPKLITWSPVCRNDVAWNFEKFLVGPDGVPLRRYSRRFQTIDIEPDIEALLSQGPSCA
Chain of Single-stranded DNA cytosine deaminase (Homo sapiens) (Q9GZX7 whole entry, looked up): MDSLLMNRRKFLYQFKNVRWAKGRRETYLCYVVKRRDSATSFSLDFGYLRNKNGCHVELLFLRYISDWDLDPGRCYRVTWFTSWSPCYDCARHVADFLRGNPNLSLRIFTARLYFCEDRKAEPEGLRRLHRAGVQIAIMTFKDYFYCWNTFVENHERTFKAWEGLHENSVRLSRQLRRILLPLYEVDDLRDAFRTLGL
Chain of Lysine-specific demethylase 5B (Homo sapiens) (Q9UGL1 whole entry, looked up): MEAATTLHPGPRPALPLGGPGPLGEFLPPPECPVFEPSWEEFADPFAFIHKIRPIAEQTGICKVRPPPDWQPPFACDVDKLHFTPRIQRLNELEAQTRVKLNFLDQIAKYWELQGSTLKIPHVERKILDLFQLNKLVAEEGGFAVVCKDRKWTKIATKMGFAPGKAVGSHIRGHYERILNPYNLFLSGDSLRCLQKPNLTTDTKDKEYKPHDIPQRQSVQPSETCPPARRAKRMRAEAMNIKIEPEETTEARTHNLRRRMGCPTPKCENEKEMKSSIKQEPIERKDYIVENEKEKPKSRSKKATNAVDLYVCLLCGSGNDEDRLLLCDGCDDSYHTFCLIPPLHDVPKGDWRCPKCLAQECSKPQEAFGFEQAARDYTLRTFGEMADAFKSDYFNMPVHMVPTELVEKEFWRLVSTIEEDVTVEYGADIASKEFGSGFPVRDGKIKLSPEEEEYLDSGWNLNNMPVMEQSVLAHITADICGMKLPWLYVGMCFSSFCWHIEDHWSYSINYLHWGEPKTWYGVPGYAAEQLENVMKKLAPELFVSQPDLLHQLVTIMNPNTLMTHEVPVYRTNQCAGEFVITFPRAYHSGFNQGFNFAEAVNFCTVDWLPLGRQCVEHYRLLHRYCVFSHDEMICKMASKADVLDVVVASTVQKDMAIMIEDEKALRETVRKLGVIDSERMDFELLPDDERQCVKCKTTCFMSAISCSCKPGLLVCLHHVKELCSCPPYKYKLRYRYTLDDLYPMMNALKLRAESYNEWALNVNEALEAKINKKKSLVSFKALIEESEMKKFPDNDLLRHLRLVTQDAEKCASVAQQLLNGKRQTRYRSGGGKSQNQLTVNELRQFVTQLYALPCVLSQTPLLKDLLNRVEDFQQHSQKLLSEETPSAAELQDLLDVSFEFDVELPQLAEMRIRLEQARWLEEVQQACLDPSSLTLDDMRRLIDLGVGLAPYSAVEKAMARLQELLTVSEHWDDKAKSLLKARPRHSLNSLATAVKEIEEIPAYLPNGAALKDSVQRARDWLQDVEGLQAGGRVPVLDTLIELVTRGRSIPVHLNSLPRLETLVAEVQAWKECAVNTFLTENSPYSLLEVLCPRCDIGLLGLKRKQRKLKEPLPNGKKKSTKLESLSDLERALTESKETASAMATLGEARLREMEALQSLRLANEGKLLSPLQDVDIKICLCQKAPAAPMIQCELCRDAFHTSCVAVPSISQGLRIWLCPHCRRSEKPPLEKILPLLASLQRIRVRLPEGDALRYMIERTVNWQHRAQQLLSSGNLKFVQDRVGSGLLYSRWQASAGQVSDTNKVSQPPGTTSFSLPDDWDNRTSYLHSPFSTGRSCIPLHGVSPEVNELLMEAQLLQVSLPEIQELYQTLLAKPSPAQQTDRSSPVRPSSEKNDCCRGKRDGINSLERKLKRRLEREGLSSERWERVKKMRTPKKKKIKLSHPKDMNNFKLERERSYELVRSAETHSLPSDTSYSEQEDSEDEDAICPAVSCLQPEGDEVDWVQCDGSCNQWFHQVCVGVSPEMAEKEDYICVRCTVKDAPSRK

Regarding `Nc1c(S(=O)(=O)O)cc(Nc2ccc(Nc3nc(Cl)nc(Nc4ccc(S(=O)(=O)O)cc4)n3)c(S(=O)(=O)O)c2)c2c1C(=O)c1ccccc1C2=O`, the Potency in [1] is 44.7 µM (active); in experiment [2], 10.6 µM (active); in [3] it was 2.24 µM (active); in experiment [4], 8.91 µM (active); in [5], 2 µM (active); in experiment [6], 10 µM (active). For the same compound, the Potency in [12] was 28.2 µM (active); in experiment [15], 1.78 µM (active); in experiment [16] it was 9.93 µM (active); in experiment [19], 22.1 µM (active); in experiment [20], 0.631 µM (active). In addition, the Potency entry in experiment [7], in experiment [9], in experiment [10], in experiment [14] and in experiment [21] was “inactive” in each case. For the same compound, the result in experiment [8], in [11], in experiment [13], in experiment [17] and in [18] was inactive.
